Compound activity deposited in PubChem by several laboratories.
The list is not random: actives were taken first. Their share in the collection is about 3.6%.
Anthrax LF inh2 = Bacillus anthracis LF protease inhibitors, primary screen, biochemical, multiplex microsphere, MLPCN library | AID 588501, 2011 | 360,000 tested, 0.12% active | inhibition, % at 10 µM | multiplex microsphere protease cleavage assay; further: plate controls were buffer without enzyme for full effect and enzyme alone for no effect
Target sequence (P15917 whole entry, looked up): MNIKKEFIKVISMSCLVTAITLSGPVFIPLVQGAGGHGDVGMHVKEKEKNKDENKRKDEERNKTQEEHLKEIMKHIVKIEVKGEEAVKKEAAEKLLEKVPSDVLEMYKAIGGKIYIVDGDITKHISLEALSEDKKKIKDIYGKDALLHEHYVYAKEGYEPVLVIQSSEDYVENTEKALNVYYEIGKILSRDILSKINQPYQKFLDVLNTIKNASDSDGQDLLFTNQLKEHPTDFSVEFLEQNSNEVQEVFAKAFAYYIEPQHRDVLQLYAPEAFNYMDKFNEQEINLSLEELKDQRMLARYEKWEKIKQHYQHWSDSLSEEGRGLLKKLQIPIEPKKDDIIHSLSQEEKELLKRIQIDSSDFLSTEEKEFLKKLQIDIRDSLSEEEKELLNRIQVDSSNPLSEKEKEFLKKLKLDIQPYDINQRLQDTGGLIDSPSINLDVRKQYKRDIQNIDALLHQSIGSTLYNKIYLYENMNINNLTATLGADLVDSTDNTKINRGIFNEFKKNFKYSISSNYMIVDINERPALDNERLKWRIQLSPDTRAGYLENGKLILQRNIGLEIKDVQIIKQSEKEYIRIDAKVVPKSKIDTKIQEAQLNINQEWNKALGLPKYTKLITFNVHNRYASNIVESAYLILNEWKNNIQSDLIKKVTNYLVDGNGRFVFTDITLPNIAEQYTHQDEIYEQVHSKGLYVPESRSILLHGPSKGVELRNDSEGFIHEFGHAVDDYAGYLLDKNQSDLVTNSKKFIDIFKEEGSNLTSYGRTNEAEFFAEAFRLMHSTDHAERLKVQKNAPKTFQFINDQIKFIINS
MazF activator = activators of E. coli MazEF toxin-antitoxin RNase, primary screen, biochemical, fluorescence, uHTS; Endoribonuclease toxin MazF (Escherichia coli (strain K12)), P0AE70; FAM/BHQ RNA-DNA oligo cleavage fluorescence, 5 h; activation, % at 20 µM; 350,000 tested, 0.32% active; in the data active means activation above about 50%
BoNT F protease = BoNT/F light chain protease inhibitors, primary screen, biochemical, flow cytometry, MLPCN library; 360,000 tested, 0.22% active; AID 588497, 2011; Multiplex microsphere protease cleavage assay; Botulinum neurotoxin type F light chain protease (Clostridium botulinum); inhibition, % at 10 µM; in the data active means inhibition above about 35%, passing the limit was not always enough; further: plate controls were buffer without enzyme for full effect and enzyme alone for no effect
BoNT A protease = BoNT/A light chain protease inhibitors, primary screen, biochemical, flow cytometry, MLPCN library; Botulinum neurotoxin type A light chain protease (Clostridium botulinum A str. ATCC 3502); multiplex microsphere protease substrate cleavage; inhibition, % at 10 µM; 360,000 tested, 0.17% active; AID 588499, 2011; further: plate controls were buffer without enzyme for full effect and enzyme alone for no effect
Bead autofluor = counter-screen for toxin protease inhibitors: compound fluorescence; compound autofluorescence counterscreen, microsphere flow cytometry; active compounds read high; fluorescence intensity (no concentration beside the values); 360,000 tested, 3.1% active; in the data active means fluorescence intensity above about 16000
BoNTA LC inh 2 = BoNT/A light chain protease inhibitors, confirmation, biochemical, flow cytometry, cherry pick 2 | shares compounds with BoNT A protease | multiplex microsphere protease cleavage assay | inhibition, % at 10 µM | 150 tested, 10% active; in the data active means inhibition above about 24%
LF protease CP2 = Bacillus anthracis LF protease inhibitors, confirmation, biochemical, multiplex microsphere | shares compounds with BoNT A protease | multiplex microsphere protease cleavage assay | inhibition, % at 10 µM | 150 tested, 7% active; in the data active means inhibition above about 25%
BoNT-F LC CP2 = BoNT/F light chain protease inhibitors, confirmation, biochemical, flow cytometry, cherry pick 2. inhibition, % at 10 µM. shares compounds with BoNT A protease. 150 tested, 7% active. multiplex microsphere protease cleavage assay; in the data active means inhibition above about 25%
Numbers without * were called inactive; ? = inconclusive; / = no result shown. Unless noted, no stated cut-off is given here; in the data, active means inhibition above about 30%; inconclusive means no clear call, values can overlap the other calls; inactive means below that.

SMILES	Anthrax LF inh2	MazF activator	BoNT F protease	BoNT A protease	Bead autofluor	BoNTA LC inh 2	LF protease CP2	BoNT-F LC CP2
Cn1c(O)c(C=NC2CCCCC2)c(=O)[nH]c1=S	-1	-3	0	0	2272	/	/	/
Nc1[nH]c(C(=O)c2ccccc2)c(-c2ccc(C(F)(F)F)cc2)c1C(=O)NCc1ccc(Cl)cc1Cl	-12	/	-3	-1	4887	/	/	/
CCOC(=O)C1=C(CSc2nccn2C)NC(=O)NC1c1ccc2c(c1)OCO2 (stereo not given)	-1	10	-1	0	2739	/	/	/
CN(Cc1ccccc1)C(=O)c1ccc(NC(=O)Cc2cccc(NC(=O)C3CCN(C(=O)C4CCC4)CC3)c2)cc1	2	17	-7	0	3971	/	/	/
COc1ccc(/C=C2\CC/C(=C\c3ccc(OC)c(OC)c3)C2=O)cc1OC	1	-3	-4	0	6628	/	/	/
CSc1ncccc1C(=O)OCC(=O)NC1CC1	?	8	?	?	?	/	/	/
Cc1cccc(C(=O)NCc2nnc(SCC(=O)NC3CCCC3)n2C)c1	-4	-5	-2	-1	5625	/	/	/
CC(=O)Nc1ccc(S(=O)(=O)NC2(C(F)(F)F)NC(=O)N(c3ccc(C)cc3)C2=O)cc1 (stereo not given)	-2	1	-4	1	4616	/	/	/
CC1(C)CC(=O)C(C(C2=C(O)CC(C)(C)CC2=O)c2cccnc2)C(=O)C1 (stereo not given)	2	7	6	1	4231	/	/	/
COCCNC(=O)c1cc(Br)ccc1Cl	3	-3	-2	1	8837	/	/	/
COc1ccc(C(=O)NCc2ccc3c(c2)cc(C)n3C)cc1	-37	5	-82	95*	1203	8	9	13
COc1ccc(C(CNC(=O)c2ccc(C)c(S(=O)(=O)N3CCCCC3)c2)N2CCCC2)cc1 (stereo not given)	56*	7	86*	22	9963	1	-1	5
COc1cc(CC(=O)OCC(=O)c2c[nH]c3ccccc23)cc(OC)c1OC	25	0	-13	50*	10228	15	16	-1
Cc1ccc2[nH]c(=O)c(C(c3nnnn3CC3CCCO3)N3CCOCC3)cc2c1 (stereo not given)	-1	2	5	1	?	/	/	/
CC(C)Oc1ccc(S(=O)(=O)N2CCOCC2)cc1NC(=O)c1cccc(S(=O)(=O)N2CCCC2)c1	-5	4	9	0	3779	/	/	/
CC(C)N(CC(N)=O)c1ccc(S(=O)(=O)N2CCCC2)cn1	-2	3	6	1	5426	/	/	/
CCC(=O)NCCn1c(C)cc2ccccc21	33*	-9	20	26	5062	34*	2	28*
CN(C)CCNC(=O)c1cccc2nc3c(ccc4ccccc43)nc12	42*	2	14	44*	3507	18	20	8
Cc1cccc(C)c1-n1nnnc1C1(C)CCC(=O)N1CC1CCCCC1 (stereo not given)	-3	/	2	0	4108	/	/	/
Cn1ccc2c(-c3ccc(C(C)(C)C)cc3)cc3c(c21)C1CCC3C1 (stereo not given)	-5	/	0	-1	5412	2	-3	-4
Cc1cc2cc(CNC(=O)c3ccc(S(=O)(=O)N4CCCC4)cc3)ccc2n1C	-91	-11	-106	80*	1376	4	4	13
COc1ccc([C@H]2N[C@]3(CCCN(Cc4ccc(C(F)(F)F)cc4)C3=O)[C@H]3C(=O)N(Cc4ccccc4)C(=O)[C@@H]23)cc1	-2	6	-11	0	2987	/	/	/
Cc1nc2cc(-c3ccccc3)nn2c(C)c1CCC(=O)N1CCN(c2ccccc2)CC1	-2	20	-5	-1	5145	/	/	/
Cc1ccc(S(=O)(=O)N2CC(O)C[C@H]2C(=O)OCC(=O)N2CCN(c3ccc(F)cc3)CC2)cc1C (stereo not given in full)	97*	1	97*	99*	5341	2	0	5
Cn1ccc2c(-c3ccc(C(F)(F)F)cc3)cc3c(c21)C1CCC3C1 (stereo not given)	-12	/	2	2	5818	2	-2	-6
SMILES	Anthrax LF inh2	MazF activator	BoNT F protease	BoNT A protease	Bead autofluor	BoNTA LC inh 2	LF protease CP2	BoNT-F LC CP2
C=CCn1c(SCCOc2ccccc2)nnc1C(C)NC(=O)c1ccccc1 (stereo not given)	-3	-2	-8	0	6043	/	/	/
Cc1cc2nc(-c3ccccc3)c(Cc3cccc(Cl)c3)n2c(C)c1Br	-4	/	-3	-1	4680	16	-4	12
COCCNC(=O)C(c1ccco1)N(C(=O)Cn1nnc2ccccc21)c1ccccc1C (stereo not given)	1	7	-5	1	4873	/	/	/
CC(=O)c1ccc(NC(=O)CCNS(=O)(=O)c2ccccc2F)cc1	-2	0	-14	0	3681	/	/	/
CCCCNC(=O)c1ccc(CS(=O)(=O)c2ccc(C)cc2)o1	-12	-14	-6	0	3461	/	/	/
Cc1cc2cc(CNC(=O)Nc3ccc(Cl)c(Cl)c3)ccc2n1C	-117	7	-123	35*	2226	10	-6	-38
CCN(CC)C(=O)c1ccc(NS(=O)(=O)c2ccccc2)cc1	2	-24	6	1	3742	/	/	/
COc1ccc(-c2cc3c(c4c2ccn4C)C2CCC3C2)cc1F (stereo not given)	17	/	-6	17	3355	4	-2	-14
Cn1ccc2c(-c3ccc(CO)cc3)cc3c(c21)C1CCC3C1 (stereo not given)	7	/	-14	5	5459	4	2	7
Cn1ccc2c(-c3ccccc3F)cc3c(c21)C1CCC3C1 (stereo not given)	-8	/	2	3	5841	2	-3	-1
Cc1ccc(/C=N/n2c(-c3ccncc3)n[nH]c2=S)o1	0	-5	1	-1	2354	/	/	/
ON=C1c2ccccc2-c2ccccc21	1	3	3	-2	3753	/	/	/
Cc1nc2ccc(NC(=O)[C@@H](NC(=O)c3c(F)cccc3F)C(C)C)cc2s1	40*	-20	14	18	8879	8	15	30*
Cc1ccccc1-c1cc2c(c3c1ccn3C)C1CCC2C1 (stereo not given)	9	/	-13	6	5502	4	1	-4
COc1ccc(C(=O)OCC(=O)c2c[nH]c3ccccc23)c(OC)c1	-3	16	-5	-4	8458	3	-1	2
COc1ccc2c(c1)nc(-c1cccc(Br)c1)c(=O)n2C(c1ccccn1)c1nc2ccccc2[nH]1 (stereo not given)	24	/	-2	30*	3816	12	8	10
O=C(Nc1nnc([C@H]2C[C@H](O)[C@@H](CO)O2)s1)NC1CCCCC1	-2	/	-5	0	3772	/	/	/
